# Assay results published in the supplement of paper PMC6555819.
# What was measured:
# Assay in all cases: PBM binding z-score (relative to random genomic background probes); higher = stronger binding; sequences stand for … in GC…GCGATTGACAGCGTAGAATGAAGG
# [1] = tested on: PPARg:RXRa DBDmut IVT, anti-RXR (DBD mutation: RXRa K156A/R161A, NR concentration 270 nM, RXRa partner concentration 90 nM)
# Summary of the method: (§1)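 Scanned fluorescence from custom Agilent 4×180K protein-binding microarrays was regression-normalized. Binding z-scores use random background probes as reference. Ligand-free nuclear receptor dimers were incubated on the arrays for 1 h and detected with antibodies against each partner (one per run).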
# [2] = tested on: PPARg:RXRa IVT, anti-PPARg (NR concentration 270 nM, RXRa partner concentration 90 nM)
# Summary of the method: as §1
# [3] = tested on: PPARg DBDmut:RXRa IVT, anti-PPARg (DBD mutation: PPARg1 K132A/R137A, NR concentration 270 nM, RXRa partner concentration 90 nM)
# Summary of the method: as §1
# [4] = tested on: PPARg DBDmut IVT, anti-PPARg (DBD mutation: PPARg1 K132A/R137A, NR concentration 270 nM)
# Summary of the method: as §1
# [5] = tested on: PPARg homodimer (NR concentration 180 nM)
# Summary of the method: as §1
# [6] = tested on: PXR:RXRa (NR concentration 270 nM, RXRa partner concentration 90 nM)
# Summary of the method: as §1
# [7] = tested on: PXR homodimer (NR concentration 270 nM)
# Summary of the method: as §1
# [8] = tested on: RARa:RXR (NR concentration 270 nM, RXRa partner concentration 90 nM)
# Summary of the method: as §1
# [9] = tested on: RARa homodimer (NR concentration 270 nM)
# Summary of the method: as §1
# [10] = tested on: RARb:RXRa (NR concentration 270 nM, RXRa partner concentration 90 nM)
# Summary of the method: as §1
# [11] = tested on: RARb homodimer (NR concentration 270 nM)
# Summary of the method: as §1
# [12] = tested on: RARg:RXRa (NR concentration 270 nM, RXRa partner concentration 90 nM)
# Summary of the method: as §1
# [13] = tested on: RARg homodimer (NR concentration 270 nM)
# Summary of the method: as §1
# [14] = tested on: RXRa DBDmut IVT, anti-RXR (DBD mutation: RXRa K156A/R161A, NR concentration 90 nM)
# Summary of the method: as §1
# [15] = tested on: RXRa homodimer (NR concentration 180 nM)
# Summary of the method: as §1
# [16] = tested on: THRa:RXRa (NR concentration 90 nM, RXRa partner concentration 90 nM)
# Summary of the method: as §1
# [17] = tested on: THRa homodimer (NR concentration 90 nM)
# Summary of the method: as §1
# [18] = tested on: VDR homodimer (NR concentration 270 nM)
# Summary of the method: as §1
Sequence,PBM binding z-score [1],PBM binding z-score [2],PBM binding z-score [3],PBM binding z-score [4],PBM binding z-score [5],PBM binding z-score [6],PBM binding z-score [7],PBM binding z-score [8],PBM binding z-score [9],PBM binding z-score [10],PBM binding z-score [11],PBM binding z-score [12],PBM binding z-score [13],PBM binding z-score [14],PBM binding z-score [15],PBM binding z-score [16],PBM binding z-score [17],PBM binding z-score [18]
GCTCGGAGCACAAGGTCAGAGCTTTGTCCGTAGA,0.516,0.181,-1.55,-1.25,0.0109,1.7,-0.525,1.75,-1.06,2.63,2.85,2.63,2.19,0.228,2.25,2.75,0.948,0.184
CCTCGGAGGACAGAAGGTCCGAGCTGTCCGCTTT,-0.468,-1.02,-0.692,-1.96,-0.27,-0.746,-0.803,-0.601,-1.06,0.0749,-0.0245,-0.392,-0.0646,0.0399,-1.02,-0.359,-0.311,0.0219
AATACAGGGTCACTAGGCCATAGTAGGTACGAAT,4.35,6.47,2.07,1.76,2.21,3.31,0.565,4.46,0.595,4.11,3.38,5.37,4.61,2.58,5.6,3.55,1.24,2.98
CGAACGAGGGCAGGAGTTGATAGCAAATGCCGAT,1.98,1.44,-0.723,-0.762,-0.323,-0.216,-0.229,-0.159,-0.0684,1.8,0.754,0.906,1.13,0.67,0.365,0.403,-0.595,0.281
ATATGTAGGTTAGCTGGGGTCATCCAGACTAGGC,6.84,6.06,1.71,0.818,2.58,6.14,1.99,5.79,1.43,3.34,4.24,4.41,3.52,1.31,5.97,5.2,3.24,4.34
GCTGCTAGTTCAGGTTGGTCAGCTAACGGGTACG,-0.103,-0.56,-0.826,-0.845,-0.918,-0.166,0.0964,-0.23,-0.341,1.01,0.833,0.083,0.586,1.19,-0.153,-0.00713,-0.222,0.636
CGAACTAGGTCAAGGAAAGTGAATCTCCGCACGC,7.89,8.29,1.18,0.515,1.22,0.813,-0.499,1.62,0.0155,3.9,2.71,3.5,3.7,1.16,2.43,2.42,0.746,0.143
CGTCAAAGTTCAACTAACGTAACGTAAAGCACGC,0.504,1.8,1.16,1.48,3.23,4.55,3.33,3.3,1.91,5.14,4.09,5.71,6.79,4.56,4.65,1.97,0.0138,3.38
ACAGACAGGTGAGTGAAGGTAACACAGCTGGACG,0.662,0.632,0.226,-0.221,0.391,-0.00194,0.205,0.574,0.248,0.597,0.48,0.416,0.789,-0.436,0.647,1.87,-0.183,-0.21
TGTCAAAGTTCAAAGGTAAAGTAAGTATCCACAC,0.197,4.58,1.35,1.98,3.26,5.75,3.72,5.81,1.83,5.07,3.74,6.33,6.06,4.16,7,3.08,-0.134,3.53
GCTGCTAGGTCAGGTTGGTCAGCTATCGGGTACG,2.93,2.58,-0.776,-0.675,1.22,0.328,-0.458,0.73,-0.348,3.46,2.73,2.44,3.56,0.759,0.93,1.84,0.785,0.204
CTCGAAAGGTCGTGCTCAGGTGAGTCTACCAAAC,1.08,1.81,-0.131,-0.101,1.24,3.07,0.183,3.94,-0.14,3.86,2.6,5.27,3.98,2.42,4.89,4.01,0.948,1.03
AGAATGAGGTTACCAAAGATCAGGGATACGCTTG,3.77,3.44,1.54,0.614,0.494,1.38,-0.284,2.04,0.01,1.98,1.07,2.08,1.72,1.22,2.54,2.8,1.06,0.23
CAGACAGGGTCAGCTAGGCCAGAGTAGGGACGGC,0.343,1.7,-0.372,-0.169,1.26,1.72,-0.203,2.83,-0.174,3.84,3.06,4.3,4.64,1.59,4.42,3.01,0.505,0.912
GCTCGGAGGACACGGTCAGAGCTTTGTCCGTAGA,-0.213,-0.07,-1.69,-1.2,-0.679,-0.581,-1.34,-0.541,-1.26,2.09,1.35,0.822,1.71,0.29,-0.503,1.36,0.245,-0.453
